# Results published in PubChem BioAssay AID463190 (Sanford-Burnham Center for Chemical Genomics, 2010).
# Among all 330,000 compounds or so, about 7,300 (2.2%) were called active. The list comes from a sample in which actives are over-represented; it also holds similar structures and randomly drawn compounds. Unmarked numbers belong to inactive results.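 The calls were made as follows: active = inhibition of at least 40%; inactive = the rest.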
# Experiment: growth inhibition of tim10-1 ts yeast – luminescence, uHTS, primary screen (AID 463190);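 also: mutant grown at 25 °C; 0% = DMSO wells with yeast and 100% = wells holding no yeast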
# Conditions: S. cerevisiae tim10-1 ts strain growth, BacTiter-Glo, 24 h; at 20 µM; stronger effect = higher value
row,Compound,inhibition
1,O=C(O)c1ccccc1NC(=O)C1C2CCC(O2)C1C(=O)O (stereo not given),-7.62%
2,CCCCn1c(=O)c(C(=O)Nc2ccccc2Cl)c(O)c2ccccc21,2.29%
3,CCCCCn1c(=O)c(C(=O)NCc2ccccc2)c(O)c2ccccc21,-27.8%
4,CNP1(NC)=Nc2nn(-c3ccccc3)c(N)c2C(c2ccccc2)=N1,-2.7%
5,CCNc1nc2[nH]c(=O)c3c(c2s1)OC(N)=C(C#N)C3c1cccs1 (stereo not given),-13.5%
6,COc1ccc2c(c1O)-c1cccc3c1[C@@H](C2)N(C)CC3,-10%
7,Cc1nc2ccccn2c1P(=S)(N1CCCCC1)N1CCCCC1,56.2% (active)
8,O=C1NC(=O)N(c2ccccc2)C(=O)/C1=C/c1ccc([N+](=O)[O-])s1,81.2% (active)
9,COc1ccc(N2C(=O)/C(=C/c3ccco3)C(=O)NC2=S)cc1,23.1%
10,CCCCCn1c(=O)c(C(=O)Nc2c(C)n(C)n(-c3ccccc3)c2=O)c(O)c2ccccc21,45.4% (active)
11,CC1C2Cn3c(nc4ccccc43)C1N(C)O2 (stereo not given),-11.3%
12,COP(=O)(OC)C(NC(=O)c1ccc(C)cc1)C(Cl)(Cl)Cl (stereo not given),11%
13,O=C(COc1ccc2ccccc2c1)N1CCN(Cc2ccncc2)CC1,24.7%
14,COC(=O)C1=C(c2cc3ccccc3s2)C[C@@H]2CC[C@H]1N2C(=O)NCCO,-17%
15,COC(=O)C1=C(c2ccc(F)cc2OCc2ccccc2)C[C@@H]2CC[C@H]1N2C(=O)NCc1ccc2[nH]ccc2c1,9.44%
16,N#CC1=C(N)Oc2c(c(=O)oc3ccccc23)C1c1ccccc1OC(=O)c1cccs1 (stereo not given),46.4% (active)
17,COc1cccc(N2C(=O)NC(=O)/C(=C\c3cn(C)c4ccccc34)C2=O)c1,13.4%
18,Fc1ccc(C2N3CCCN23)cc1 (stereo not given),-13.4%
19,O=C(O)CCn1cc(C=C2C(=O)NC(=S)NC2=O)c(-c2cccc(Br)c2)n1,23.4%
20,CCc1ccc(OCC(=O)N2CCN(CC(=O)Nc3ccccc3Cl)CC2)cc1,12.7%
21,O=C1C2(Cl)C3(Cl)C4(Cl)C(Cl)(Cl)C5(Cl)C3(Cl)C1(Cl)C5(Cl)C24Cl (stereo not given),-91.8%
22,CN(C)C(=O)Oc1cc(=O)n2c3c(cccc13)CCC2,13.3%
23,O=C(CCCn1c(=O)[nH]c2cc(Cl)ccc2c1=O)N1CCC2(CC1)OCCO2,17.3%
24,CC(=O)N(C1=NCCCS1)c1ccccc1F,3.96%
25,COc1cccc(N2C(=O)NC(=O)/C(=C\c3ccc([N+](=O)[O-])s3)C2=O)c1,70.3% (active)
